Reference: PubChem BioAssay (NCI)
“And” between values parts separate entries of the source, which are not always exact repeats. Identical values can stand only once. About 83,000 compounds went through this panel and 20% of them were active in at least one assay; those are over-represented in the sample as a whole.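 96-well plates, one dose, 48 hours. Percent growth reported; active if below 10.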 The source made the active and inactive calls.

Legend:
Assay in all cases: NCI-60 one-dose screen, 48 h (100 = growth as untreated, 0 = no growth, -100 = all killed)
Settings in all cases: 10 µM unless noted
NCI-H23 lung = test system: NCI-H23 lung
NCI-H226 lung = test system: NCI-H226 lung
NCI-H322M lung = test system: NCI-H322M lung
HOP-62 NSCLC = test system: HOP-62 NSCLC
NCI-H460 lung = test system: NCI-H460 lung
HOP-92 NSCLC = test system: HOP-92 NSCLC
NCI-H522 lung = test system: NCI-H522 lung
A549/ATCC NSCLC = test system: A549/ATCC NSCLC
786-0 renal = test system: 786-0 renal
COLO 205 colon = test system: COLO 205 colon
DU-145 prostate = test system: DU-145 prostate
K-562 leukemia = test system: K-562 leukemia
MALME-3M melanoma = test system: MALME-3M melanoma
MDA-MB-231 breast = test system: MDA-MB-231 breast
RXF 393 renal = test system: RXF 393 renal
SF-268 CNS = test system: SF-268 CNS
SF-295 CNS = test system: SF-295 CNS
SF-539 CNS = test system: SF-539 CNS
UACC-257 melanoma = test system: UACC-257 melanoma
M14 melanoma = test system: M14 melanoma

Measured: growth

O=C(O)COc1ccccc1F
inactive: NCI-H23 lung 106% | NCI-H226 lung 94.2% | NCI-H322M lung 106% | HOP-62 NSCLC 117% | NCI-H460 lung 101% | HOP-92 NSCLC 96.3% | NCI-H522 lung 106% | A549/ATCC NSCLC 110% | 786-0 renal 102% | COLO 205 colon 114% | DU-145 prostate 108% | K-562 leukemia 92.5% | MALME-3M melanoma 108% | MDA-MB-231 breast 115% | RXF 393 renal 92.3% | SF-268 CNS 107% | SF-295 CNS 106% | SF-539 CNS 97.4% | UACC-257 melanoma 115%

C/C=C/C(=O)OCCCCCCCCCCCC
inactive: NCI-H23 lung 105% | NCI-H226 lung 87.3% | NCI-H322M lung 114% | HOP-62 NSCLC 102% | NCI-H460 lung 108% | HOP-92 NSCLC 96.5% | NCI-H522 lung 96.3% | A549/ATCC NSCLC 84.2% | 786-0 renal 95% | COLO 205 colon 105% | DU-145 prostate 118% | K-562 leukemia 93.3% | MALME-3M melanoma 111% | MDA-MB-231 breast 93.2% | RXF 393 renal 110% | SF-268 CNS 106% | SF-295 CNS 105% | SF-539 CNS 109% | UACC-257 melanoma 94.4% | M14 melanoma 98.7%

O=C1c2ccccc2C(c2ccccc2)C1c1ccccc1 (stereo not drawn)
inactive: NCI-H23 lung 91% | NCI-H226 lung 101% | NCI-H322M lung 92.5% | HOP-62 NSCLC 98.6% | NCI-H460 lung 95.8% | HOP-92 NSCLC 80.2% | NCI-H522 lung 86.2% | A549/ATCC NSCLC 91.3% | 786-0 renal 107% | COLO 205 colon 101% | DU-145 prostate 104% | K-562 leukemia 77.2% | MALME-3M melanoma 99.5% | MDA-MB-231 breast 89.1% | RXF 393 renal 102% | SF-268 CNS 97.9% | SF-295 CNS 94.8% | SF-539 CNS 101% | UACC-257 melanoma 96.3%

CC(C)(C)OC(=O)NCCc1ccc(N)cc1
inactive: NCI-H23 lung 104% | NCI-H226 lung 94.9% | NCI-H322M lung 103% | HOP-62 NSCLC 96.1% | NCI-H460 lung 97.4% | HOP-92 NSCLC 88.4% | NCI-H522 lung 83.5% | A549/ATCC NSCLC 91% | 786-0 renal 100% | COLO 205 colon 110% | DU-145 prostate 103% | K-562 leukemia 101% | MALME-3M melanoma 95.8% | MDA-MB-231 breast 85.6% | RXF 393 renal 115% | SF-268 CNS 96.3% | SF-295 CNS 99.2% | SF-539 CNS 107% | UACC-257 melanoma 98.2%

CC(C)=NOC(C)C(=O)O (stereo not drawn)
inactive: NCI-H23 lung 108% | NCI-H226 lung 104% | NCI-H322M lung 118% | HOP-62 NSCLC 110% | NCI-H460 lung 107% | HOP-92 NSCLC 73% | NCI-H522 lung 111% | A549/ATCC NSCLC 98.8% | 786-0 renal 97.8% | COLO 205 colon 111% | DU-145 prostate 147% | K-562 leukemia 76.5% | MALME-3M melanoma 112% | MDA-MB-231 breast 99.8% | RXF 393 renal 116% | SF-268 CNS 101% | SF-295 CNS 93.1% | SF-539 CNS 102% | UACC-257 melanoma 92.9%

Cc1nc(Nc2ccc(Cl)cc2)c2cnn(-c3ccccc3)c2n1
inactive: NCI-H23 lung 97.3% | NCI-H226 lung 96.6% | NCI-H322M lung 104% | HOP-62 NSCLC 108% | NCI-H460 lung 103% | HOP-92 NSCLC 95.4% | NCI-H522 lung 105% | A549/ATCC NSCLC 110% | 786-0 renal 103% | COLO 205 colon 102% | DU-145 prostate 107% | K-562 leukemia 113% | MALME-3M melanoma 90.3% | MDA-MB-231 breast 111% | RXF 393 renal 93.6% | SF-268 CNS 99.8% | SF-295 CNS 97.1% | SF-539 CNS 99.9% | UACC-257 melanoma 101%

COc1cc2c(cc1O)C(=O)CCCC2
inactive: NCI-H23 lung 91.8% | NCI-H226 lung 102% | NCI-H322M lung 102% | HOP-62 NSCLC 91.5% | NCI-H460 lung 103% | HOP-92 NSCLC 82.9% | NCI-H522 lung 70.6% | A549/ATCC NSCLC 110% | 786-0 renal 94.9% | COLO 205 colon 143% | DU-145 prostate 117% | K-562 leukemia 124% | MALME-3M melanoma 108% | MDA-MB-231 breast 108% | RXF 393 renal 105% | SF-268 CNS 90.3% | SF-295 CNS 83.8% | SF-539 CNS 99.6% | UACC-257 melanoma 121%

CNc1ccc(O)cc1
inactive: NCI-H23 lung 114% and 104% | NCI-H226 lung 85.2% and 93.6% | NCI-H322M lung 122% and 98.3% | HOP-62 NSCLC 104% | NCI-H460 lung 105% and 115% | HOP-92 NSCLC 102% | NCI-H522 lung 96.3% and 93% | A549/ATCC NSCLC 104% and 114% | 786-0 renal 109% and 106% | COLO 205 colon 132% and 117% | DU-145 prostate 121% and 113% | K-562 leukemia 104% and 118% | MALME-3M melanoma 110% and 107% | MDA-MB-231 breast 104% and 98.9% | RXF 393 renal 95.6% and 114% | SF-268 CNS 121% and 113% | SF-295 CNS 101% | SF-539 CNS 104% and 107% | UACC-257 melanoma 91.5% and 115%

Cc1ccc([N+](=O)[O-])cc1Br
inactive: NCI-H23 lung 110% | NCI-H226 lung 98.4% | NCI-H322M lung 111% | HOP-62 NSCLC 89.4% | NCI-H460 lung 94.4% | HOP-92 NSCLC 106% | NCI-H522 lung 88% | A549/ATCC NSCLC 77.6% | 786-0 renal 96.6% | COLO 205 colon 99.9% | DU-145 prostate 110% | K-562 leukemia 86.3% | MALME-3M melanoma 102% | MDA-MB-231 breast 104% | RXF 393 renal 111% | SF-268 CNS 104% | SF-295 CNS 97.7% | SF-539 CNS 91.7% | UACC-257 melanoma 79.7% | M14 melanoma 95.1%

C=CCN1C(=O)c2ccccc2C1=O
inactive: NCI-H23 lung 103% | NCI-H226 lung 101% | NCI-H322M lung 102% | HOP-62 NSCLC 104% | NCI-H460 lung 101% | HOP-92 NSCLC 80.9% | NCI-H522 lung 86% | A549/ATCC NSCLC 100% | 786-0 renal 103% | COLO 205 colon 98.4% | DU-145 prostate 107% | K-562 leukemia 106% | MALME-3M melanoma 120% | MDA-MB-231 breast 106% | RXF 393 renal 104% | SF-268 CNS 106% | SF-295 CNS 109% | SF-539 CNS 95.3% | UACC-257 melanoma 102%

Cc1cc(NC(=O)NC(=O)c2ccccc2N(C)C)ccc1Oc1ncc(Br)cn1
active: SF-539 CNS -8.43% and -14.3%
9.21% (active) and 34.1% (inactive): MDA-MB-231 breast
inactive: NCI-H23 lung 19.3% and 24.7% | NCI-H226 lung 55.6% and 66.4% | NCI-H322M lung 44.4% and 66.2% | HOP-62 NSCLC 37.7% | HOP-92 NSCLC 57.5% | A549/ATCC NSCLC 43.9% and 33.7% | 786-0 renal 27.9% and 31.4% | COLO 205 colon 14.2% | MALME-3M melanoma 24.6% and 55.2% | SF-268 CNS 44.8% and 63.6% | SF-295 CNS 35.1% and 36.1% | UACC-257 melanoma 26% and 73.5%
30.2% (inactive) and -1.61% (active): RXF 393 renal
8.31% (active) and 10.8% (inactive): NCI-H460 lung
-22.2% (active) and 15.1% (inactive): NCI-H522 lung
-3.51% (active) and 20.7% (inactive): DU-145 prostate
0.98% (active) and 20.3% (inactive): K-562 leukemia

O=c1[nH]c(=O)c2[nH]c(=O)[nH]c2[nH]1
inactive: NCI-H23 lung 92.8% | NCI-H226 lung 93.2% | NCI-H322M lung 101% | HOP-62 NSCLC 105% | NCI-H460 lung 104% | HOP-92 NSCLC 89.9% | NCI-H522 lung 112% | A549/ATCC NSCLC 104% | 786-0 renal 94.2% | COLO 205 colon 105% | DU-145 prostate 107% | K-562 leukemia 135% | MALME-3M melanoma 93.2% | MDA-MB-231 breast 101% | RXF 393 renal 84.6% | SF-268 CNS 103% | SF-295 CNS 98.3% | SF-539 CNS 97.7% | UACC-257 melanoma 107%

O=[N+]([O-])c1ccc(N2CCN=N2)cc1
inactive: NCI-H23 lung 99.6% | NCI-H226 lung 96% | NCI-H322M lung 88% | HOP-62 NSCLC 82.9% | NCI-H460 lung 98.9% | HOP-92 NSCLC 89% | NCI-H522 lung 78.8% | A549/ATCC NSCLC 82.2% | 786-0 renal 84.8% | COLO 205 colon 92.7% | DU-145 prostate 88.2% | K-562 leukemia 63.6% | MALME-3M melanoma 106% | MDA-MB-231 breast 80.4% | RXF 393 renal 109% | SF-268 CNS 85.8% | SF-295 CNS 97.1% | SF-539 CNS 93.4% | UACC-257 melanoma 91.5%

CC1CCC(=O)N1c1ccc(N)cc1 (stereo not drawn)
inactive: NCI-H23 lung 103% | NCI-H226 lung 100% | NCI-H322M lung 96.4% | HOP-62 NSCLC 86.3% | NCI-H460 lung 106% | HOP-92 NSCLC 107% | NCI-H522 lung 85.2% | A549/ATCC NSCLC 89.1% | 786-0 renal 106% | COLO 205 colon 104% | DU-145 prostate 105% | K-562 leukemia 99.9% | MALME-3M melanoma 105% | MDA-MB-231 breast 101% | RXF 393 renal 112% | SF-268 CNS 103% | SF-295 CNS 102% | SF-539 CNS 99.8% | UACC-257 melanoma 88.7%
